Source: PubChem BioAssay (Tox21)
Inconclusive results are not listed. Calls of active or inactive are those of the source. Unless noted, calls follow the shape of the dose curve; as a rule, active = well fitted curve in the direction sought with a large enough effect in the repeat runs; inconclusive = weak or mixed curves; inactive = no such curve, though single readings can be large; an effect the other way counts as inactive or inconclusive.

Assays:
[1] = qHTS assay to identify small molecule agonists of the constitutive androstane receptor (CAR) signaling pathway - cell viability counter screen (AID 1224836); also: nearly all actives have a fitted effect of over 45% in size
Outline: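 Viability read-out: CellTiter-Fluor fluorescence after 23 h compound exposure at 37 C/5% CO2 in double-stable HepG2-CYP2B6-hCAR cells, with PK11195 present at 0.75 uM final; compounds tested in 15-point titration.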

[2] = qHTS assay to identify small molecule antagonists of the constitutive androstane receptor (CAR) signaling pathway - cell viability counter screen (AID 1224837); also: nearly all actives have a fitted effect of over 45% in size
Outline: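 Counter screen run in HepG2-CYP2B6-hCAR cells: 4 hr settle, compound titration (15 concentrations) with 50 nM CITCO, 23 hr at 37 C/5% CO2, CellTiter-Fluor fluorescence.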

[3] = biological target: Nuclear receptor subfamily 1 group I member 3 (Homo sapiens) (UniProt Q14994); experiment: qHTS assay to identify small molecule antagonists of the constitutive androstane receptor (CAR) signaling pathway (AID 1224838);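 also: HepG2 cells stably expressing hCAR with CYP2B6 luciferase reporter stimulated by CITCO; nearly all actives have a fitted effect of over 40% in size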
Chain of Nuclear receptor subfamily 1 group I member 3 (Homo sapiens) (Q14994 whole entry, looked up): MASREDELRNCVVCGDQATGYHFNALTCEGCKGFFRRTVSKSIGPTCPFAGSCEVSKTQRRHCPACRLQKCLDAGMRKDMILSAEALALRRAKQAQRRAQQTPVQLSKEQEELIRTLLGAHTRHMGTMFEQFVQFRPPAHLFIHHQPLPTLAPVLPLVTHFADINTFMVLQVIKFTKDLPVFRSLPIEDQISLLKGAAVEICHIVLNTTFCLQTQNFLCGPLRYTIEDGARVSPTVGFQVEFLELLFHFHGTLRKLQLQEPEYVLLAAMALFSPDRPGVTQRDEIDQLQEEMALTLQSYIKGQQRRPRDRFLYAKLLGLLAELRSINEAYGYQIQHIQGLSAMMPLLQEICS
Outline: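 Cell line: HepG2 double-stable for hCAR and CYP2B6-2.2kb reporter. Agonist: CITCO, 50 nM final. Compounds: 15 concentrations, 24 h, 37 C. Detection: ONE-Glo luminescence.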

[4] = qHTS assay to identify small molecule antagonists of the estrogen related receptor signaling pathway with the pleiotropic PPARgamma coactivator (PGC) from Tox21 10K library - cell viability counter screen (AID 1224840; active = well fitted cell-killing curve with a large enough effect in the repeat runs, not every such curve was filed as active; also: nearly all actives have a fitted effect of over 40% in size)
Outline: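 Following seeding of 2,000 PGC/ERR cells/well and 6 hours' incubation, test compounds were delivered in DMSO. The plates then sat 17.5 hours at 37 C before a fluorogenic live-cell protease reagent (CellTiter-Fluor) was read after 30 min.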

[5] = biological target: Thyrotropin receptor (Homo sapiens) (UniProt P16473); experiment: qHTS assay to identify small molecule agonists of the thyroid stimulating hormone receptor (TSHR) signaling pathway (AID 1224843; calls by dose curve; also: nearly all actives have a fitted effect of over 45% in size)
Chain of Thyrotropin receptor (Homo sapiens) (P16473 whole entry, looked up): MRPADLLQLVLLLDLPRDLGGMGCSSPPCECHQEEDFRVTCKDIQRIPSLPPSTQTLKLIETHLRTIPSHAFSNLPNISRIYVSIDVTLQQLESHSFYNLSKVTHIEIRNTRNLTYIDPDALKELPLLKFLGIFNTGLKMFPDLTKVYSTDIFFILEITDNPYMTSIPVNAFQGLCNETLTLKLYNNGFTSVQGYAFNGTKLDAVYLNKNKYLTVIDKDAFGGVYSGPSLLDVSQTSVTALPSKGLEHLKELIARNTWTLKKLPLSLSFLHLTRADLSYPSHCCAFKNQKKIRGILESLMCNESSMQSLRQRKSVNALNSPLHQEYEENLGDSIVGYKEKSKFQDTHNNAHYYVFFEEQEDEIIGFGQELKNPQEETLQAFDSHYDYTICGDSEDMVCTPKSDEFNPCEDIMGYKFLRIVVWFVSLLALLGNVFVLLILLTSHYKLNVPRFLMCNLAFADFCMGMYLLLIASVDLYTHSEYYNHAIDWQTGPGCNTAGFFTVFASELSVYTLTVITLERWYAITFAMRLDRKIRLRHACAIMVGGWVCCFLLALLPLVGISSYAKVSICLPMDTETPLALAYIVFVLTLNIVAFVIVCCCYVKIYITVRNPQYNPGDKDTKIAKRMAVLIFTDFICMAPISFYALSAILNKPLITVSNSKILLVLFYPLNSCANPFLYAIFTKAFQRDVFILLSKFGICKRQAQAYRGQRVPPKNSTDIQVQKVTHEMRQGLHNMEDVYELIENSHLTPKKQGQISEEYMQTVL
Outline: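 Cell line HEK293 with TSHR; density 800/well. Exposure 30 min RT. Readout HTRF cAMP (cAMP-d2/anti-cAMP-cryptate), 1 h RT before reading.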

[6] = qHTS assay to identify small molecule agonists of the hypoxia (HIF-1) signaling pathway - cell viability counter screen (AID 1224844; calls by dose curve; also: nearly all actives have a fitted effect of over 50% in size)
Outline: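 Cells (HRE-bla ME-180, 2,000 per well) sat 5 hrs at 37C, got compound for 17 hrs, were read for CCF4-AM FRET, and were finally lysed with CellTiter-Glo for a 30 min room-temperature luminescence read.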

[7] = qHTS assay to identify small molecule agonists of H2AX (AID 1224845; active = well fitted activation curve with a large enough effect in the signal ratio in the repeat runs, not every such curve was filed as active; the % refers to the signal ratio; also: potency is read from the fitted curve at half-maximal effect)
Outline: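 Wild-type CHO-K1 cells plated overnight, then exposed 3 hr at 37C to compounds at 15 concentrations (0.76% DMSO). Lysed, then HTRF anti-pH2AX(S139)-cryptate/anti-H2AX-d2 detection after 24 hr at room temperature; emissions 665 and 620 nm.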

[8] = qHTS assay to identify small molecule agonists of the hypoxia (HIF-1) signaling pathway (AID 1224846; active = well fitted activation curve with a large enough effect in the signal ratio in the repeat runs, not every such curve was filed as active; the % refers to the signal ratio)
Outline: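 A low-serum medium (0.5% dialyzed FBS) holding 2,000 HRE-bla ME-180 cells per well is preincubated for 5 hrs, dosed with compounds by pintool, and kept a further 17 hrs at 37C, 5% CO2 before CCF4-AM FRET detection of beta-lactamase.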

[9] = qHTS assay to identify small molecule agonists of H2AX - cell viability counter screen (AID 1224847; calls by dose curve; also: top concentration of the series differs between compounds; nearly all actives have a fitted effect of over 30% in size)
Outline: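 CHO-K1 wt, 1000 cells/well, o/n 37C; cpds 15 conc, 3 h 37C, 0.76% DMSO; CellTiter-Glo, 30 min RT, luminescence.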

[10] = qHTS RealTime-Glo MT Cell Viability Assay in HepG2 cells - 24 hour (AID 1224867); also: nearly all actives have a fitted effect of over 50% in size
Outline: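 Viability was tracked continuously by NanoLuc luminescence from prosubstrate reduced by living HepG2 cells, at successive time points over 40 h of compound exposure. Cells with reagent were preincubated 5 h at 37 °C before compound addition.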

[11] = qHTS RealTime-Glo MT Cell Viability Assay in HEK293 cells - 32 hour (AID 1224868); also: top concentration of the series differs between compounds; nearly all actives have a fitted effect of over 50% in size
Outline: (§1)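 Viability tracked continuously by luminescence as live cells reduce a prosubstrate for NanoLuc; HEK293 cells preincubated 5 h, compound-treated at 37 C, and read at 0, 8, 16, 24, 32 and 40 h.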

[12] = A CellTox Green Cytotoxicity Assay to monitor cytotoxicity in HEK293 cells - 0 hour (AID 1224869); also: nearly all actives have a fitted effect of over 50% in size; also: potency is read from the fitted curve at half-maximal effect
Outline: (§2)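 Fluorescence intensity, read at 0, 8, 16, 24, 32 and 40 h of compound treatment, reflected dye binding to DNA of dead HEK293 cells; compounds (23 nL, DMSO) were added 5 h after plating cells with reagent.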

[13] = qHTS RealTime-Glo MT Cell Viability Assay in HepG2 cells - 40 hour (AID 1224870); also: nearly all actives have a fitted effect of over 50% in size
Outline: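 HepG2 cells mixed with RealTime-Glo MT reagents (NanoLuc plus cell-permeant prosubstrate) were seeded at 600 cells/well, incubated 5 h at 37 C/5% CO2, then pinned with compounds in DMSO; nonlytic luminescence tracked viability during 40 h treatment.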

[14] = A CellTox Green Cytotoxicity Assay to monitor cytotoxicity in HEK293 cells - 40 hour (AID 1224871); also: nearly all actives have a fitted effect of over 45% in size; also: potency is read from the fitted curve at half-maximal effect
Outline: as §2

[15] = qHTS RealTime-Glo MT Cell Viability Assay in HEK293 cells - 16 hour (AID 1224872)
Outline: as §1

[16] = qHTS assay to identify small molecule antagonists of the estrogen related receptor signaling pathway with the pleiotropic PPARgamma coactivator (PGC) from Tox21 10K library (AID 1224841; call rule not given here)
Outline: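 qHTS antagonist format: PGC/ERR cells, 2k/well, compound in DMSO by pin transfer after 6 h attachment, 18 h treatment at 37 C, One-Glo luminescence read at 30 min.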

[17] = qHTS assay to identify small molecule agonists of the estrogen related receptor signaling pathway with the pleiotropic PPARgamma coactivator (PGC) from Tox21 10K library (AID 1224842); also: nearly all actives have a fitted effect of over 15% in size; also: potency is read from the fitted curve at half-maximal effect
Outline: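 PGC/ERR reporter cells (NTP line) were seeded 2,000 per well, rested 6 h at 37 C/5% CO2, then pin-dosed with compounds in DMSO for 18 h at 37 C; luciferase read by One-Glo luminescence after 30 min at room temperature.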

[18] = qHTS assay to identify small molecule antagonists of the estrogen related receptor (ERR) signaling pathway from Tox21 library (AID 1224848); also: nearly all actives have a fitted effect of over 50% in size
Outline: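 Screening used an ERR reporter line supplied by NTP, exposed for 18 h at 37 C to library compounds delivered in DMSO. Signal was luciferase luminescence developed with ONE-Glo at room temperature for 30 min.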

[19] = qHTS assay to identify small molecule agonists of the estrogen related receptor (ERR) signaling pathway from Tox21 library (AID 1224849; calls by dose curve; also: nearly all actives have a fitted effect of over 15% in size); conditions: ERR reporter cell line, ONE-Glo luciferase, 18 h
Outline: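 Screening used an NTP-provided ERR luciferase cell line. Compounds in DMSO were added 6 h after seeding and left 18 h at 37 C before a 30 min ONE-Glo step and luminescence reading.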

[20] = biological target: Nuclear receptor subfamily 1 group I member 3 (Homo sapiens) (UniProt Q14994); experiment: qHTS assay to identify small molecule agonists of the constitutive androstane receptor (CAR) signaling pathway (AID 1224839);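 also: HepG2 cells stably carrying human CAR and a CYP2B6 luciferase reporter; nearly all actives have a fitted effect of over 15% in size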
Outline: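 Luminescence read-out (ONE-Glo, 30 min, room temperature) from double-stable HepG2-CYP2B6-hCAR cells exposed 24 h to 15-point compound series in presence of 0.75 uM PK11195 final.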
% is scaled to controls: 0 for no effect and ±100 for the full control effect.

O=C(O)Cc1ccccc1Nc1c(Cl)cccc1Cl
inactive: Potency [1] | Potency [2] | Potency [3] | Potency [4] | Potency [5] | Potency [6] | Potency [7] | Potency [8] | Potency [9] | Potency [10] | Potency [11] | Potency [12] | Potency [13] | Potency [14] | Potency [15]

O=C(O)O
active: Potency [17] 0.264 µM | Potency [7] 4.88 µM
inactive: viability change, negative = cytotoxic [1] 1.44% [at 8.39 µM] | activity change, negative = cytotoxicity [2] -19.8% [at 8.39 µM] | viability change, negative = cytotoxic [4] -0.122% [at 8.39 µM] | activity, negative = inhibition [16] 259% [at 8.39 µM] | activation [5] 2.41% [at 8.39 µM] | activity change, negative = cytotoxicity [9] -9.67% [at 14 µM] | activity, negative = inhibition [18] 10.7% [at 8.39 µM] | activity change, positive = activation ([19]; at 8.39 µM (top of the series)) 5.47% | activity change, negative = cytotoxicity [10] 3.08% [at 6.97 µM] | activity change, negative = cytotoxic [11] 0.187% [at 6.97 µM] | cytotoxicity [12] 2.74% [at 6.97 µM] | activity change, negative = cytotoxic [13] 19% [at 6.97 µM] | cytotoxicity increase [14] 4.75% [at 6.97 µM] | activity change, negative = cytotoxicity [15] 1.92% [at 6.97 µM]

Cc1c(C)c2c(c(C)c1OC(=O)c1cccnc1)CC[C@@](C)(CCC[C@H](C)CCC[C@H](C)CCCC(C)C)O2
inactive: Potency [1] | Potency [2] | Potency [4] | Potency [16] | Potency [17] | Potency [5] | Potency [6] | Potency [7] | Potency [8] | Potency [9] | Potency [18] | activity change, positive = activation ([19]; at 42.5 µM (top of the series)) 3.86% | Potency [10] | Potency [11] | Potency [12] | Potency [14] | Potency [15]

CN1CCCCC1CCN1c2ccccc2Sc2ccc(S(C)=O)cc21 (stereo unspecified)
inactive: Potency [1] | Potency [2] | Potency [20] | Potency [5] | Potency [7] | Potency [12] | Potency [14] | Potency [15]

[Cl][Pt-2]([Cl])([Cl])[Cl]
inactive: Potency [1] | Potency [2] | Potency [3] | Potency [4] | Potency [17] | Potency [6] | Potency [8] | Potency [9] | Potency [18] | activity change, positive = activation ([19]; at 92.4 µM (top of the series)) -8.8% | Potency [10] | Potency [13] | Potency [14]

Cc1cc(C)c(/C=C2\C(=O)Nc3ccccc32)[nH]1
inactive: Potency [1] | Potency [2] | Potency [4] | Potency [16] | Potency [17] | Potency [5] | Potency [9] | Potency [18] | activity change, positive = activation ([19]; at 42.5 µM (top of the series)) 5.59% | Potency [10] | Potency [11] | Potency [13]
active: Potency [12] 10.7 µM | Potency [14] 9.52 µM

CCOC(=O)Cn1cccc1-c1nc(-c2ccc(OC)cc2)c(-c2ccc(OC)cc2)s1
inactive: Potency [1] | Potency [2] | Potency [3] | Potency [4] | Potency [6] | Potency [9] | Potency [11] | Potency [12] | Potency [14]

NC[C@H]1O[C@H](O[C@H]2[C@H](O[C@@H]3O[C@H](CO)[C@@H](O)[C@H]3O)C(O)[C@H](N)C[C@@H]2N)[C@H](N)[C@@H](O)[C@@H]1O (stereo partly specified)
inactive: viability change, negative = cytotoxic [1] 0.325% [at 8.39 µM] | activity change, negative = cytotoxicity [2] 3.7% [at 8.39 µM] | activity, negative = inhibition [3] -13% [at 8.39 µM] | viability change, negative = cytotoxic [4] 0.247% [at 8.39 µM] | activation [5] -0.16% [at 8.39 µM] | activity change, negative = cytotoxicity [6] -1.39% [at 6.97 µM] | activation (H2AX phosphorylation) [7] -1.16% [at 14 µM] | activation [8] -1.07% [at 7.01 µM] | activity change, negative = cytotoxicity [9] -3.49% [at 14 µM] | activity change, negative = cytotoxicity [10] -0.277% [at 6.97 µM] | activity change, negative = cytotoxic [11] 4.84% [at 6.97 µM] | activity change, negative = cytotoxic [13] 0.986% [at 6.97 µM] | cytotoxicity increase [14] -12.4% [at 6.97 µM] | activity change, negative = cytotoxicity [15] 3.13% [at 6.97 µM]
